According to PubChem BioAssay AID624351 (Southern Research Specialized Biocontainment Screening …, 2012):
Screen size: about 2,400 compounds; about 1,400 (58%) were called active. So high a share suggests a set chosen from earlier hits. Some of the results follow. Values without a mark were called inactive.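 The calls were made as follows: active = inhibition of 30% or more at any tested dose; inconclusive = primary hits over the limit that were never retested; inactive = the rest.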

Assay: coupled detection enzyme interference, dose response, artefact control for MgcRacGAP inhibitor project, biochemical, coupled enzyme counter-screen (AID 624351);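 also: signal is the ADP detection kit reading of free GDP without any GAP enzyme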;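 as to inhibition: 0% = median positive control wells and 100% = median negative control wells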
Conditions: ADP Hunter coupled enzyme counter-screen, fluorescence, no MgcRacGAP; series mostly up to 80 µM

Compound | IC50 | inhibition
O=c1oc(-c2ccc(O)c(O)c2)cc2cccc(O)c12 | 20.7 µM (active) | –
c1ccc2c(c1)c1c(c3ccccc32)CN2CCCC2C1 (stereo not drawn) | – | -11.7% [at 10 µM]
CCC(=O)N1CCc2cc(S(=O)(=O)CCC(=O)NCc3ccc(C)cc3)ccc21 | inactive | –
CCN(Cc1ccncc1)Cc1ccc(OC)cc1OC | inactive | –
CC(C)n1cc(/C=N/Nc2ccc(Cl)c(C(=O)O)c2)c2ccccc21 | inactive | –
Oc1ccc(C=NNc2ccccn2)c(O)c1 | 20.8 µM (active) | –
CN(C)c1ccc(-n2cccc2/C=C/[N+](=O)[O-])cc1 | inactive | –
COCCCNc1nc(=S)[nH]c2cc(OC)c(OC)cc12 | 74.1 µM (active) | –
CCn1c(-c2ccccc2)csc1=Nc1ccc(O)cc1 | 35.8 µM (active) | –
COc1cc(N)c2ncccc2c1SC | 51.2 µM (active) | –
Oc1ccc(/C=N/NC(=S)Nc2cccnc2)c(O)c1 | 37.9 µM (active) | –
Cc1cc(-c2n[nH]c(=S)n2/N=C/c2cccs2)n[nH]1 | 78.7 µM (active) | –
Nc1cc(C(F)(F)F)ccc1N1CCOCC1 | 30.2 µM (active) | –
CCOC(=O)COc1ccc2c(c1)C(=O)CC1(CCCCC1)O2 | inactive | –
COc1ccc2[nH]c3c(N4CCC(O)(c5cccc(C(F)(F)F)c5)CC4)ncnc3c2c1 | inactive | –
Nc1nc2c(s1)CCc1ccccc1-2 | 48.5 µM (active) | –
O=C1CC(SC(=S)C2CCCC2=O)C(=O)N1 (stereo not drawn) | inactive | –
Cc1ccc(CNc2ccc(N3CCOCC3)cc2)s1 | 11.7 µM (active) | –
CCOc1ccc(C(=O)NC(=S)Nc2ccc(N3CCCCC3)cc2)cc1[N+](=O)[O-] | inactive | –
Cc1ccc(OCCN2CCN(C)CC2)c([N+](=O)[O-])c1 | inactive | –
CC1=CC(c2ccccc2)NC(=S)N1 (stereo not drawn) | inactive | –
O=C(CC(c1ccccc1)c1ccccc1)Nc1ccc(O)cc1 | 56.5 µM (active) | –

Compound | IC50 | inhibition
O=C(/C(=C/c1cccnc1)n1ccnc1)c1ccc(Cl)cc1Cl | inactive | –
Cc1ccc(C2C=NN(c3ccccc3)C2=O)cc1 (stereo not drawn) | 78.2 µM (active) | –
CN(C)c1ccc(/C=C2/NC(=O)NC2=O)cc1 | 52.8 µM (active) | –
COc1ccc(CN2CCN(C(C)C(=O)N(C)Cc3cccc(F)c3)CC2)cc1OC (stereo not drawn) | inactive | –
N=C1/C(=C/c2ccc(Br)o2)C(=O)N=C2SC(CC(=O)N3CCCC3)=NN12 | inactive | –
CCCC(=O)NC(=S)Nc1cccc2c(O)cccc12 | 46.4 µM (active) | –
O=C(CNC(=O)C1COc2ccccc2O1)N/N=C/c1ccc(O)cc1O (stereo not drawn) | 66.8 µM (active) | –
CS(=O)(=O)Cc1nc2ccccc2oc1=O | 74.1 µM (active) | –
COC(=O)C1=C(C)N(Cc2ccco2)C(=O)/C1=C\c1ccc([N+](=O)[O-])cc1 | inactive | –
CCc1nnc(NC(=O)CSCc2cc(=O)n3ccsc3n2)s1 | inactive | –
COc1cc(/C=N/NC(=O)c2nnn(-c3nonc3N)c2C(C)C)ccc1O | 40.7 µM (active) | –
COc1cc(/C=N/NC(=O)c2cn(-c3cccc(C)n3)cn2)ccc1O | 37.3 µM (active) | –
CCOc1cc(/C=N/NC(=O)c2ccc(NC(=O)C3CC3)cc2)ccc1O | 83.2 µM (active) | –
COc1ccccc1OCC#CCn1ccnc1 | inactive | –
CCCSC1=N/C(=C\C=C\c2ccco2)C(=O)S1 | inactive | –
Cn1ccc(=Nc2ccc(NC(=O)c3ccc(N=c4ccn(C)c5ccc([N+](=O)[O-])cc45)cc3)cc2)cc1 | inactive | –
COc1ccc(NCc2ccc([N+](=O)[O-])s2)c(OC)c1 | 33.3 µM (active) | –
CCOc1cc(CNc2ccc(N3CCOCC3)cc2)cc(Br)c1OCC | 16.9 µM (active) | –
COc1ccc(CCNCCN2CCOCC2)cc1 | inactive | –
COc1ccc2cc(C(=O)Nc3ccc(O)cc3)sc(=O)c2c1OC | 24.8 µM (active) | –
COc1cc(-c2nc3ccccn3c2NCC2CCCO2)ccc1O (stereo not drawn) | inactive | –
COc1ccc(N2CCC(CNC(=O)Nc3ccc(C)c(C)c3)C2)cc1 (stereo not drawn) | inactive | –

Compound | IC50 | inhibition
Cc1cc(-c2n[nH]c(=S)n2/N=C/c2ccccc2[N+](=O)[O-])n[nH]1 | 83.5 µM (active) | –
CN(C)/N=C/c1ccc(N2CCOCC2)cc1 | 60.4 µM (active) | –
Oc1ccc(NC(=S)Nc2ccccc2)cc1 | 55.5 µM (active) | –
CCCN(CCO)CCCc1ccccc1 | inactive | –
O=C(CN1CCN(C2CCCCC2)CC1)Nc1ccccc1-c1ccccc1 | inactive | –
Cc1sc2ncnc(Nc3ccc(O)cc3)c2c1C | 38.2 µM (active) | –
COc1ccc(/C=N/N2CCN(C)CC2)cc1O | 42.6 µM (active) | –
CC1Cc2ccccc2N1C(=O)CNCCCN(C)C (stereo not drawn) | inactive | –
CSCCOC(=O)C1=C(C)Nc2ccc(C)cc2S1 | 35.6 µM (active) | –
CSc1ccccc1NC(=O)CNCCCN1CCOCC1 | inactive | –
O=C(O)c1ccccc1C(=O)Nc1ccc(Nc2ccccc2)cc1 | 62.4 µM (active) | –
O=S(=O)(NC1=NCCCCC1)c1ccc2sc(NS(=O)(=O)c3ccc4ccccc4c3)nc2c1 | inactive | –
CCCc1c(C)[nH]c2ccc(C(=O)O)cc2c1=S | inactive | –
COc1ccc(Br)cc1CN1CCN(Cc2c[nH]c3ccccc23)CC1 | inactive | –
COc1cc(/C=N\NC(=O)c2c(C)nc3cc(C)ccn23)ccc1O | 50.4 µM (active) | –
CC1(C)CC(=O)C(C=Nc2ccc(O)cc2)=C(O)C1 | 17.4 µM (active) | –
COc1ccc(-c2ncc3ccccn23)cc1OC | inactive | –
Cc1ccc(C2=NN=C(NC(=O)CSc3nncn3C)SC2)cc1 | inactive | –
O=[S@]1Oc2ccccc2-c2ccccc21 | inactive | –
CCOc1cc(-c2cc(-c3ccccc3)nc(N)c2C#N)ccc1O | inactive | –
CC(/C=C/c1ccc(O)cc1)=N/O | 11.8 µM (active) | –
Clc1ccc(CNc2ccc(N3CCN(Cc4ccccc4)CC3)cc2)cc1 | 30.3 µM (active) | –

Compound | IC50 | inhibition
Oc1ccc(/C=N/Nc2ncnc3c2ncn3Cc2ccccc2)cc1O | 40.7 µM (active) | –
Cc1cc(C)nc(N/N=C/c2c[nH]c3ccccc23)n1 | 55.4 µM (active) | –
COc1cc(/C=C2/SC(=Nc3ccc(O)cc3)NC2=O)ccc1O | 27.2 µM (active) | –
COc1cc2c(cc1NC(=S)Nc1cccc3ccccc13)oc1ccccc12 | 36.9 µM (active) | –
COCCCNCCCCOc1c(Cl)cc(C)cc1Br | inactive | –
COc1ccc2c(/C=N/Nc3ccc(C(=O)O)cc3)c[nH]c2c1 | 58.5 µM (active) | –
CN(C)CCNc1ccc2ncn3c4ccc(O)cc4c(=O)c1c23 | inactive | –
Cc1cc(/C=C2\SC(=S)NC2=O)c(C)[nH]1 | inactive | –
COc1ccccc1NS(=O)(=O)c1ccc(C)c(C(=O)N2CCN(c3ccc(O)cc3)CC2)c1 | 23.6 µM (active) | –
CCOc1cc(/C=N/NC(=O)CCc2n[nH]c(=O)[nH]c2=O)ccc1O | 55.6 µM (active) | –
Cc1cc(O)ccc1Nc1nc(-c2cccs2)cs1 | 44 µM (active) | –
CCOc1ccccc1Oc1cn[nH]c1-c1ccc(O)cc1O | 33.8 µM (active) | –
CCOC(=O)N1CCC(N2CCN(S(=O)(=O)c3ccc4ccccc4c3)CC2)CC1 | inactive | –
CC1(C)CC[C@]2(C(=O)n3ccnc3)CC[C@]3(C)[C@H](C(=O)C=C4[C@@]5(C)C=C(C#N)C(=O)C(C)(C)[C@@H]5CC[C@]43C)[C@@H]2C1 | inactive | –
CC(=O)Nc1ccc(S(=O)(=O)Nc2nc3ccccc3nc2Nc2ccc(C(=O)O)c(O)c2)cc1 | inactive | –
CC1CCCN(CCOc2ccc3ccccc3c2Br)C1 (stereo not drawn) | inactive | –
COc1cc(C=NNC(=O)c2ccccc2-n2cccc2)ccc1O | 36.4 µM (active) | –
CN(C)c1ccc(/C=N\Nc2ccccn2)cc1 | 33.4 µM (active) | –
COc1ccc(NC(=O)Cn2nnc(C(=O)NCc3cccs3)c2N)cc1Cl | inactive | –
CN1C=CC=C/C1=C(\C#N)c1nc2ccccc2[nH]1 | 52.5 µM (active) | –
O=C(O)CCN1C(=O)/C(=C/c2ccc(-c3nc4ccccc4s3)o2)SC1=S | inactive | –
CC(C(=O)Nc1ccc(F)c(F)c1)N1CCN(C)CC1 (stereo not drawn) | inactive | –

Compound | IC50 | inhibition
Oc1ccc(/C=C/c2ccc3ccccc3n2)cc1 | 30.7 µM (active) | –
Cc1ccc2c(C)nc(/N=C(\N)NC(=O)N3c4ccccc4Sc4ccccc43)nc2c1 | inactive | –
CCN(CC)c1ccc(/C=N\NC(N)=O)cc1 | 53.8 µM (active) | –
Cc1ccc(N2C(S)=C(C#N)C(=O)NC2c2cccs2)cc1 (stereo not drawn) | inactive | –
CCN(c1ccccc1)S(=O)(=O)c1ccc(N2CCN(c3ccc(O)cc3)CC2)nc1 | 53.5 µM (active) | –
Cc1cccc(-c2n[nH]c(=S)n2/N=C/c2ccco2)c1 | 78.9 µM (active) | –
CC/C(=C\c1ccc(N(C)C)cc1)c1ccncc1 | 29.7 µM (active) | –
COc1cc(/C=N/NC(=O)/C(=C/c2ccccc2)CCO)ccc1O | 45.8 µM (active) | –
Clc1ccc(OCCOCCNCc2ccccc2)cc1Cl | inactive | –
COc1ccc(N2C(S)=C(C#N)C(=O)NC2c2ccco2)cc1 (stereo not drawn) | inactive | –
Oc1ccc(/C=N\Nc2cc(N3CCOCC3)nc(N3CCOCC3)n2)c(O)c1 | 76.4 µM (active) | –
CCOC(=O)c1[nH]c2ccccc2c1NC(=S)Nc1ccccc1 | 45.1 µM (active) | –
CC1CCC/C(=C\Nc2ccc(O)cc2)C1=O (stereo not drawn) | 31.8 µM (active) | –
COCCNCC(=O)Nc1ccc(C)c(S(=O)(=O)N2CCCCC2)c1 | inactive | –
O=c1oc2ccccc2c2c1C(c1ccc(Cl)cc1)Nc1ccc3ccccc3c1-2 (stereo not drawn) | inactive | –
O=C(CNCc1cccs1)Nc1ccc(N2CCCCCC2)cc1 | inactive | –
O=C(CN1CCN(c2ccc(O)cc2)CC1)NC(=O)NCc1ccco1 | 54.7 µM (active) | –
CCOC(=O)C1=C(C)Nc2ccccc2S1 | 41.3 µM (active) | –
CCc1nc(Nc2ccc(N3CCN(C(C)=O)CC3)cc2)c2oc3ccccc3c2n1 | 40.2 µM (active) | –
Nc1ccc2ccc(O)cc2c1 | 31.5 µM (active) | –
